{"source": "PubChem BioAssay (NCATS)", "note": "Inconclusive results are not listed. Unmarked numbers belong to inactive results. Activity calls are given as the source filed them. The call rests on the fitted dose curve; in most records, active means well fitted inhibition curve with a large enough effect; inconclusive means small, poorly fitted or top-dose-only effect; inactive means no such curve, though single readings can be large or run the other way. On the % scale 0 is the no-effect control and ±100 the full control effect; potency means the concentration at half of the fitted maximal effect."}
{"test_system": "Zika virus NS2B-NS3 protease (linked construct)", "test": "Primary screen NINDS Rhodamine qHTS for Zika virus inhibitors (AID 1347160); further: nearly all actives have a fitted effect of over 55% in size", "conditions": "purified NS2B-NS3 protease, Rhodamine110 substrate fluorescence; series mostly up to 57.1 µM; activity change, negative = inhibition: at the top concentration", "how_it_was_run": "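Each compound, titrated, sat 15 min with 25 nM linked protease before 1.5 microM Rhodamine110 substrate went in. Fluorescence gain over the next 15 min, in pH 8.0 Tris with Tween 20, gave Hill-fitted curves.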"}
{"smiles": "COCCOc1ccc2c(c1)ncn2-c1ccc2cccc(N3CCC(N)CC3)c2n1", "outcome": "inactive"}
{"smiles": "C[C@]1(CO)CN(c2cc(C(=O)Nc3ccc4c(c3)-c3c(c(C(N)=O)nn3-c3ccc(F)cc3)CC4)c(Cl)cn2)C[C@@]1(C)CO", "activity change, negative = inhibition": "2.4%"}
{"smiles": "CNC(=O)c1c(F)cccc1Nc1nc(Nc2cc3c(cc2OC)CCN3C(=O)CN(C)C)nc2[nH]ccc12", "activity change, negative = inhibition": "53.2%"}
{"smiles": "CCCCCCCCCC(=O)N[C@@H](Cc1c[nH]c2ccccc12)C(=O)N[C@H](CC(N)=O)C(=O)N[C@@H](CC(=O)O)C(=O)N[C@@H]1C(=O)NCC(=O)N[C@@H](CCCN)C(=O)N[C@@H](CC(=O)O)C(=O)N[C@H](C)C(=O)N[C@@H](CC(=O)O)C(=O)NCC(=O)N[C@H](CO)C(=O)N[C@@H]([C@@H](C)CC(=O)O)C(=O)N[C@@H](CC(=O)c2ccccc2N)C(=O)O[C@@H]1C", "activity change, negative = inhibition": "-10.5% [at 15.1 µM]"}
{"smiles": "Cn1c(CNc2ccc(C(=N)N)cc2)nc2cc(C(=O)N(CCC(=O)O)c3ccccn3)ccc21", "outcome": "inactive"}
{"smiles": "Cc1nc(N)ncc1-c1nc(N2CCOCC2)c2sc(C(C)(C)O)cc2n1", "outcome": "inactive"}
{"smiles": "COc1c(OCCCN2CCOCC2)ccc2c3n(c(=NC(=O)c4cnc(N)nc4)nc12)CCN3", "outcome": "inactive [at 10.7 µM]"}
{"smiles": "COc1cc(C(=O)N2CCC(N3CCN(C)CC3)CC2)ccc1Nc1ncc2c(n1)N(C)c1ccccc1C(=O)N2C", "activity change, negative = inhibition": "11.9%"}
{"smiles": "CCOc1ccccc1OCCNC(C)Cc1ccc(OC)c(S(N)(=O)=O)c1", "note": "(stereo not drawn)", "activity change, negative = inhibition": "11.4%"}
{"smiles": "N#CCNC(=O)c1ccc(-c2ccnc(Nc3ccc(N4CCOCC4)cc3)n2)cc1", "activity change, negative = inhibition": "19.7%"}
{"smiles": "COc1cccc2nc(-c3cccs3)nc(NN3C(=O)C=C(C)C3=O)c12", "activity change, negative = inhibition": "67.2%"}
{"smiles": "NC(=O)c1c(OCc2c(F)cc(Br)cc2F)nsc1NC(=O)NCCCCN1CCCC1", "activity change, negative = inhibition": "186%"}
{"smiles": "C=CC(=O)Nc1cccc(Oc2nc(Nc3ccc(N4CCN(C)CC4)cc3OC)ncc2Cl)c1", "activity change, negative = inhibition": "223%"}
{"smiles": "COC(=O)Nc1nc2ccc(C(=O)c3ccc(F)cc3)cc2[nH]1", "outcome": "inactive"}
{"smiles": "O=C(Nc1nc2cccc(-c3ccc(CN4CCS(=O)(=O)CC4)cc3)n2n1)C1CC1", "activity change, negative = inhibition": "-17.6%"}
{"smiles": "CNC(=O)c1ccccc1Nc1nc(Nc2ccc(N3CCOCC3)cc2OC)ncc1Cl", "activity change, negative = inhibition": "93.8%"}
{"smiles": "CC(C)c1noc(N2CCC(COc3ccc(-c4ccc(S(C)(=O)=O)cc4)nc3)CC2)n1", "activity change, negative = inhibition": "9.43%"}
{"smiles": "Cc1nc(Nc2n[nH]c3c2CN(C(=O)N[C@H](CN(C)C)c2ccccc2)C3(C)C)c2sccc2n1", "outcome": "inactive"}
{"smiles": "CN(C)Cc1c(C(=O)NCCOc2ccc(C(=O)NO)cc2)oc2ccccc12", "outcome": "inactive"}
{"smiles": "CS(=O)(=O)N1CCN(Cc2cc3nc(-c4cccc5[nH]ncc45)nc(N4CCOCC4)c3s2)CC1", "activity change, negative = inhibition": "-18.8%"}
{"smiles": "CC[C@@]1(O)C(=O)OCc2c1cc1n(c2=O)Cc2cc3cc(O)ccc3nc2-1", "Potency": "20 µM (active)"}
{"smiles": "c1ccc2c(CCNc3ccc(Nc4ccncc4)cc3)c[nH]c2c1", "activity change, negative = inhibition": "180%"}
{"smiles": "Nc1ccccc1NC(=O)c1ccc(CNc2nccc(-c3cccnc3)n2)cc1", "activity change, negative = inhibition": "-13%"}
{"smiles": "COc1cc2c(Oc3ccc(NC(=O)C4(C(=O)Nc5ccc(F)cc5)CC4)cc3F)ccnc2cc1OCCCN1CCOCC1", "activity change, negative = inhibition": "131%"}
{"smiles": "COc1cc(C)c(Sc2cnc(NC(=O)c3ccc(CNC(C)C(C)C)cc3)s2)cc1C(=O)N1CCN(C(C)=O)CC1", "note": "(stereo not drawn)", "outcome": "inactive; activator"}
{"smiles": "CCc1cc2c(cc1N1CCC(N3CCOCC3)CC1)C(C)(C)c1[nH]c3cc(C#N)ccc3c1C2=O", "activity change, negative = inhibition": "37.8% [at 33.1 µM]"}
{"smiles": "CC[C@@H]1C(=O)N(C)c2cnc(Nc3ccc(C(=O)NC4CCC(N5CCN(CC6CC6)CC5)CC4)cc3OC)nc2N1C(C)C", "note": "(stereo partly drawn)", "Potency": "inactive"}
{"smiles": "O=C(Cc1ccc(-c2ccc(OCCN3CCOCC3)cc2)cn1)NCc1ccccc1", "outcome": "inactive"}
{"smiles": "Nc1cccc(-c2cc3c(Oc4cccc(O)c4)ncnc3[nH]2)c1", "activity change, negative = inhibition": "42.6%"}
{"smiles": "Cc1ccc(C(=O)Nc2ccc(CN3CCN(C)CC3)c(C(F)(F)F)c2)cc1C#Cc1cnc2cccnn12", "activity change, negative = inhibition": "578%"}
{"smiles": "Clc1cccc(-c2nnnn2Cc2cccnc2)c1Cl", "activity change, negative = inhibition": "-24.2%"}
{"smiles": "OCc1ccc(-c2ccc(-c3ccc(CO)s3)o2)s1", "activity change, negative = inhibition": "38.9% [at 33.1 µM]"}
{"smiles": "CN1CCN(Cc2ccc(NC(=O)Nc3ccc(Oc4cc(NC(=O)C5CC5)ncn4)cc3)cc2C(F)(F)F)CC1", "activity change, negative = inhibition": "347%"}
{"smiles": "CS(=O)(=O)c1ccc(-c2cnc(N)c(C(=O)Nc3ccccc3)n2)cc1", "activity change, negative = inhibition": "-1.85%"}
{"smiles": "O=C(Nc1ncc(-c2cc(C(F)F)nn2-c2c(Cl)cccc2Cl)s1)C1CC1", "activity change, negative = inhibition": "19.8%"}
{"smiles": "Cc1cnc(-c2cnc(NCCNc3ccc(C#N)cn3)nc2-c2ccc(Cl)cc2Cl)[nH]1", "activity change, negative = inhibition": "-16.7%"}
{"smiles": "O=C1CCC[C@@H]2[C@H]3CCC[N+]4([O-])CCC[C@@H](CN12)[C@@H]34", "note": "(stereo partly drawn)", "activity change, negative = inhibition": "21%"}
{"smiles": "Nc1cc(C(F)(F)F)c(-c2cc(N3CCOCC3)nc(N3CCOCC3)n2)cn1", "activity change, negative = inhibition": "12.2%"}
